Values joined by “and” are separate entries in the source; they are usually repeats but may differ in a detail not shown here. Equal values may be shown once. Out of some 5,500 compounds screened, about 2,000 (36%) were called active. Inconclusive results (about 18%) are left out. Cut-off read from the data, not from the text of the source: active = normalized growth mostly below about 0.91 (no sharp cut-off); inconclusive = no clear call, values can overlap the other calls; inactive = mostly above about 0.92. The list shows a part of the results.
Assay: chemical genetic growth profiling, strain panel (AID 1159580);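 note: tested at 20 µM; growth read once vehicle control cultures reached saturation at 30 °C; 1 = growth at the plate median or of vehicle wells; lower values mean less growth of the strain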
Details: S. cerevisiae deletion strains, growth OD

Measured: normalized growth

O=C(O)c1cc(=O)c2c(Cl)cc(Cl)cc2[nH]1
inactive: locus YAL013W, strain DEP1, hits give low values 1 | locus YAL021C, strain ccr4, hits give low values 1 | locus YAL026C, strain drs2, hits give low values 1.02 | locus YAL030W, strain snc1, hits give low values 1.02 | locus YAL040C, strain CLN3, hits give low values 0.995 | locus YBL061C, strain skt5, hits give low values 1.01 | locus YBR009C, strain hhf1, hits give low values 1 | locus YBR021W, strain FUR4, hits give low values 1 | locus YBR023C, strain chs3, hits give low values 1.02 | locus YBR171W, strain sec66, hits give low values 1.01 | locus YBR229C, strain ROT2, hits give low values 1.01 | locus YBR231C, strain swc5, hits give low values 1.02 | locus YBR279W, strain paf1, hits give low values 1.01 | locus YCL011C, strain gbp2, hits give low values 1.01 | locus YCL016C, strain dcc1, hits give low values 1.01 | locus YCL029C, strain bik1, hits give low values 1.01 | locus YCL061C, strain MRC1 (second series), hits give low values 0.998 | locus YCL061C, strain MRC1, hits give low values 1.02 | locus YCL069W, strain vba3, hits give low values 1 | locus YCR088W, strain abp1, hits give low values 1.01 | locus YDL005C, strain med2, hits give low values 1.01 | locus YDL035C, strain GPR1, hits give low values 1.01 | locus YDL040C, strain nat1, hits give low values 1.01 | locus YDL074C, strain BRE1, hits give low values 1 | locus YDL101C, strain DUN1, hits give low values 1.01 | locus YDL134C, strain PPH21, hits give low values 1.02 | locus YDL185W, strain tfp1, hits give low values 1.01 | locus YDL192W, strain arf1, hits give low values 1.02 | locus YDR001C, strain nth1, hits give low values 1.01 | locus YDR069C, strain doa4, hits give low values 1.02 | locus YDR101C, strain arx1, hits give low values 1.03 | locus YDR137W, strain rgp1, hits give low values 1.02 | locus YDR150W, strain NUM1, hits give low values 0.999 | locus YDR159W, strain sac3, hits give low values 1.01 | locus YDR162C, strain NBP2, hits give low values 1.02 | locus YDR195W, strain ref2 1.02 | locus YDR297W, strain sur2, hits give low values 1.01 | locus YDR318W, strain mcm21, hits give low values 1.02 | locus YDR334W, strain swr1, hits give low values 1.01 | locus YDR335W, strain msn5, hits give low values 1.01 | locus YDR363W, strain ESC2, hits give low values 0.974 | locus YDR388W, hits give low values 1.01 | locus YDR392W, strain spt3, hits give low values 0.979 | locus YDR502C, strain sam2, hits give low values 1.01 | locus YEL003W, strain gim4, hits give low values 1.01 | locus YEL037C, strain rad23, hits give low values 1.01 | locus YEL061C, strain CIN8 (second series), hits give low values 1.01 | locus YEL061C, strain CIN8, hits give low values 1 | locus YER002W, strain NOP16, hits give low values 1 | locus YER015W, strain faa2, hits give low values 1.02 | locus YER016W, strain bim1, hits give low values 1.01 | locus YER110C, hits give low values 1.03 | locus YER111C, strain swi4, hits give low values 1.02 | locus YER155C, strain BEM2 (second series), hits give low values 1.03 | locus YER155C, strain BEM2, hits give low values 0.994 | locus YER167W, strain BCK2, hits give low values 1 | locus YFR010W, strain ubp6, hits give low values 1.02 | locus YGL078C, strain dbp3, hits give low values 1.01 | locus YGL086W, strain mad1, hits give low values 1.02 | locus YGL167C, strain pmr1, hits give low values 1.02 | locus YGL173C, strain kem1, hits give low values 1.02 | locus YGL227W, strain vid30, hits give low values 1.01 | locus YGL240W, strain doc1, hits give low values 1.02 | locus YGL248W, strain PDE1, hits give low values 1.01 | locus YGL253W, strain hxk2, hits give low values 1.02 | locus YGR078C, strain PAC10, hits give low values 1 | locus YGR135W, strain pre9, hits give low values 1.03 | locus YGR229C, strain SMI1, hits give low values 1.05 and 0.981 | locus YGR252W, strain gcn5, hits give low values 1 | locus YHR013C, strain ard1, hits give low values 0.987 | locus YHR027C, strain rpn1, hits give low values 1.02 | locus YHR030C, strain SLT2, hits give low values 1 | locus YHR079C, strain IRE1 (second series), hits give low values 1.01 | locus YHR094C, strain hxt1, hits give low values 1.02 | locus YHR129C, strain ARP1, hits give low values 1.01 | locus YHR142W, strain chs7, hits give low values 1.02 | locus YHR200W, strain rpn10, hits give low values 1.01 | locus YIL066C, strain RNR3, hits give low values 1.01 | locus YIL073C, strain SPO22, hits give low values 1.04 | locus YIL125W, strain kgd1, hits give low values 1.01 | locus YIR030C, strain dcg1, hits give low values 1.01 | locus YJL092W, strain hpr5, hits give low values 1.01 | locus YJL095W, strain BCK1 (second series), hits give low values 1.01 | locus YJL095W, strain BCK1, hits give low values 0.998 | locus YJL115W, strain asf1, hits give low values 1.01 | locus YJL129C, strain trk1, hits give low values 1.01 | locus YJL134W, strain LCB3, hits give low values 1.01 | locus YJL154C, strain vps35, hits give low values 1.01 | locus YJL164C, strain tpk1, hits give low values 1.01 | locus YJL166W, strain qcr8, hits give low values 1.02 | locus YJL168C, strain set2, hits give low values 1.02 | locus YJL187C, strain SWE1 (second series), hits give low values 1

Reference: PubChem BioAssay AID1159580 (chemical genetic matrix, 2015)
